# “And” between values parts separate entries of the source, which are not always exact repeats. Identical values can stand only once. The campaign covered roughly 390,000 compounds. About 4,700 (1.2%) were called active. A call without a number means that no potency is given here. About 4% were inconclusive and are not listed. Calls come from the whole dose curve; as a rule, active = well fitted inhibition curve with a large enough effect; inconclusive = small, poorly fitted or top-dose-only effect, or another doubt; inactive = no such curve, though single readings can be large or run the other way. The sample as a whole holds a higher share of actives than the screen did. The source holds several records for some structures; these can differ, active in one and inactive in another.
# Biological target: DNA polymerase eta (Homo sapiens) (UniProt Q9Y253)
# Sequence (Q9Y253 whole entry, looked up): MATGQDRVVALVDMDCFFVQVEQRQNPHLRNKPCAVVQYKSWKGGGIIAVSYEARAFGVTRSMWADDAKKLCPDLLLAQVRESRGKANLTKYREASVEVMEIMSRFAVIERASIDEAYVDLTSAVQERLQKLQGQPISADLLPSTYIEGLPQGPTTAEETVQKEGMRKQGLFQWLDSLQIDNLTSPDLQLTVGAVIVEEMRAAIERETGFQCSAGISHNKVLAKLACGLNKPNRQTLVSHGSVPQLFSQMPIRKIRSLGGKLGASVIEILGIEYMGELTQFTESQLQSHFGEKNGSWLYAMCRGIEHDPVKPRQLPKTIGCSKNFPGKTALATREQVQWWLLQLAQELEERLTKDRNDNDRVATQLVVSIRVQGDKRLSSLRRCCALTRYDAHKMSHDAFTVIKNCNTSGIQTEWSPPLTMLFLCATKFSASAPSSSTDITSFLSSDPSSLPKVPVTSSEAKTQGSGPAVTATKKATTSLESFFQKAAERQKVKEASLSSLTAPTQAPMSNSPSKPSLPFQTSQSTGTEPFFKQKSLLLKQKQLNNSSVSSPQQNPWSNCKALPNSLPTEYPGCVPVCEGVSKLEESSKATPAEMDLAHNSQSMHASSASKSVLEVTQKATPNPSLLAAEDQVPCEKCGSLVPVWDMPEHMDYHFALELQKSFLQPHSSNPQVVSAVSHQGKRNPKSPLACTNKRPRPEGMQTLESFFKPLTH
# Experiment: qHTS for Inhibitors of Polymerase Eta
# Details: recombinant Pol eta, fluorescent DNA replication assay; series mostly up to 114 µM
# Outline: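 Fluorescent replication assay: 50 nM final substrate added after a 15 min room-temperature compound preincubation with 10 nM enzyme. Signal taken at 0 min and again at 10 min.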
# Potency is the fitted concentration of half-maximal effect.
row,SMILES,Potency
1,CC1CCN(S(=O)(=O)c2ccc(S(=O)(=O)NCc3ccco3)cc2)CC1,inactive
2,O=C(COC(=O)c1ccc(F)cc1F)Nc1ncccn1,22.4 µM (active)
3,CC(C)(C)OC(=O)N1CCC(c2c(C(=O)N3CCc4ccccc4C3)cnn2-c2ccc(F)cc2)CC1,inactive
4,CCCCc1nn2c(=O)cc(COC(=O)c3cccc(NC(=O)COc4ccccc4)c3)nc2s1,inactive
5,O=C(Nc1ccc(-c2ccc3nncn3n2)cc1)C1CCCCC1,inactive
6,O=C(O)c1ccc(NS(=O)(=O)c2ccc3c(c2)C(=O)c2cc(S(=O)(=O)Nc4ccc(C(=O)O)cc4)ccc2-3)cc1,39.8 µM (active)
7,CCCN1CCN(C(=O)Cn2ncc3ccccc32)CC1,25.1 µM (active)
8,COc1ccccc1-n1c(-c2cc(-c3ccco3)[nH]n2)n[nH]c1=S,50.1 µM (active)
9,Cc1cc(C)c(NC(=O)CCc2c(C)nc3c(c(C)nn3C(C)(C)C)c2C)c(C)c1,inactive
10,O=C(CCCOc1ccccc1)Nc1cccc(C(=O)O)c1,inactive
11,Cc1cc(C)c2nc(-c3cccnc3)cc(C(=O)Nc3ccc(S(=O)(=O)Nc4onc(C)c4C)cc3)c2c1,44.7 µM (active)
12,O=C(N/N=C/c1ccc(OCC2COCCO2)cc1)c1ccc(Br)cc1 (stereo not given),inactive
13,COc1cccc(NC(=O)CN2C(=O)c3ccccc3Sc3ncccc32)c1,inactive
14,Cc1ccc(OCC(=O)Nc2ccc(OCc3cc(=O)n4c(C)csc4n3)cc2)cc1C,inactive
15,Cc1ccc(Oc2c(C(F)(F)F)oc3c(CN4CCCCC4)c(O)ccc3c2=O)cc1,inactive
16,O=C(COC(=O)c1cc(S(=O)(=O)N2CCOCC2)ccc1Cl)NCCc1ccccc1,inactive
17,Cc1ccc(SCC(=O)NC(=O)NCc2ccco2)c(C)c1,14.1 µM (active)
18,O=C1/C(=C\c2ccc([N+](=O)[O-])cc2)CS(=O)(=O)C/C1=C/c1ccc([N+](=O)[O-])cc1,15.8 µM (active)
19,COc1ccc(CNC(=O)c2cc3c(s2)-c2ccccc2OC3)cc1,inactive
20,COc1ccc(SCc2cc(=O)c3ccc(C)c(C)c3[nH]2)cc1,inactive
21,O=C(CN1CCCCCC1)Nc1ccc(Br)cc1[N+](=O)[O-],inactive
22,CCOc1cccc2c1N[C@@H](c1ccc(C(=O)O)cc1)[C@H]1CC=C[C@@H]21,8.91 µM (active)

row,SMILES,Potency
1,COc1ccc(CCNc2ncnc3c2cnn3-c2ccc(C)cc2)cc1,inactive
2,CC(=O)Nc1ccc(S(=O)(=O)Nc2ccc(-c3ccc4nnc(C)n4n3)cc2)cc1,inactive
3,Cc1ccc(Cc2c(C)nc3nc(SCC(=O)NCCN4CCOCC4)nn3c2C)cc1,inactive
4,CCOc1ccc(N(CC)S(=O)(=O)N2CCCC(C(=O)NCc3ccc(Cl)cc3)C2)cc1 (stereo not given),inactive
5,CC(=O)c1c(C)[nH]c(C(=O)COc2ccc3c(C)cc(=O)oc3c2)c1C,inactive
6,Cc1ccccc1CSc1nc(-c2ccccc2)nc2c1Cc1c(CO)cnc(C)c1O2,inactive
7,CC(=O)c1ccc(NC(=O)CSc2nc(-c3ccccc3F)nc3c2c(=O)n(C)c(=O)n3C)cc1,inactive
8,N#C/C(=C\c1ccc(O)c(O)c1)C(=O)NCc1ccccc1,inactive and 11.2 µM (active)
9,CC(C)NC(=O)/C(C#N)=C\c1ccc(N(C)C)c(Br)c1,inactive
10,Cc1cccc(C(C)C)c1NC(=O)C(NS(=O)(=O)c1cccc2nsnc12)c1ccccc1 (stereo not given),inactive
11,O=C(CSC1=Nc2ccccc2C2=NC(CC(=O)NCc3ccco3)C(=O)N12)NCc1ccco1 (stereo not given),15.8 µM (active)
12,CCc1ccc(-n2nc(C)c3c(C)cc(=O)n(CC(=O)Nc4ccc(F)cc4C)c32)cc1,inactive
13,CCc1ccccc1OCC(=O)Nc1nnc(C2CC2)s1,inactive
14,O=C1OC(C(=O)Nc2cccc(Br)c2)Cc2ccccc21 (stereo not given),inactive
15,O=C1NN(c2ccccc2)C(=O)/C1=C/c1ccc(-c2cccc(C(=O)O)c2)o1,20 µM (active)
16,O=C(NCc1ccco1)c1cnn2c(C(F)(F)F)cc(-c3ccco3)nc12,inactive
17,CCCCOc1ccc(C(=O)Nc2cccc(-c3nc4ccccc4o3)c2C)cc1,inactive
18,CCc1ccccc1NC(=O)Cn1c(=O)n(CC2CCC(C(=O)NCCc3ccccc3)CC2)c(=O)c2ccccc21 (stereo not given),inactive
19,Cc1cccc(N2CCN(c3ccc(C(=O)O)cc3NC(=O)c3ccccc3F)CC2C)c1 (stereo not given),inactive
20,CCCCN1CC(c2nc3ccccc3n2CCCCOc2ccc(C)cc2C)CC1=O (stereo not given),inactive
21,COc1ccc(NC(=O)CSc2nc3ccccc3[nH]2)cc1,inactive
22,COc1ccc(CCNC(=O)c2cn(C)c3ccc(S(=O)(=O)N(C)C4CCCCC4)cc3c2=O)cc1OC,inactive

row,SMILES,Potency
1,COc1ccccc1CNc1nccn(-c2ccc(F)cc2)c1=O,inactive
2,CCOC(=O)Cc1csc(SCc2cc(=O)oc3cc(O)ccc23)n1,inactive
3,C=CCC(CC=C)(C(N)=O)c1ccccc1,inactive
4,COc1ccccc1-n1c(SCC(=O)O)nc2sc3c(c2c1=O)CCC3,inactive
5,CC(=O)c1cc(-c2ccccc2)[nH]c1N1CCCC1,inactive
6,CCCCSc1ncnc2c1sc1nc(N3CCOCC3)c3c(c12)CCCC3,inactive
7,Cn1c(=O)c2c(-c3ccccc3Br)n(Cc3ccccc3)cc2n(C)c1=O,inactive
8,Cc1ccc(N=C2NC(=O)/C(=C/C=C/c3ccco3)S2)cc1C,8.91 µM (active)
9,CCOc1ccc(NC(=O)C(=O)NCCc2csc3nc(-c4ccccc4F)nn23)cc1,inactive
10,COc1ccc(/C=C/C(=O)c2cc(Br)ccc(=O)c2O)cc1,31.6 µM (active)
11,Cn1nnnc1SCc1cc(=O)[nH]c2ccccc12,inactive
12,Cc1cc(C(=O)CC#N)c(C)n1-c1c(C)n(C)n(-c2ccccc2)c1=O,inactive
13,Cc1c(CCC(=O)N[C@@H](CC(C)C)C(=O)O)c(=O)oc2c(C)c3oc4c(c3cc12)CCCC4,inactive
14,COc1cccc(CNS(=O)(=O)c2ccc3c(c2)CC(C)N3C(=O)C2CCC2)c1 (stereo not given),inactive
15,COc1cc(NS(=O)(=O)c2ccc(N/C=C(\C=O)c3nc4cc(Cl)ccc4o3)cc2)nc(OC)n1,31.6 µM (active)
16,CCOc1ccc(S(=O)(=O)N2CCC(C(=O)NCc3ccccn3)CC2)cc1Cl,inactive
17,CN(Cc1ccco1)S(=O)(=O)c1nnc(NC(=O)c2ccccc2)s1,inactive
18,CCc1ccc(NC(=O)c2sc3nc4c(cc3c2N)CN(CC)CC4)cc1,inactive
19,Cc1cc(C)cc(NS(=O)(=O)c2ccc(-c3cc(C)no3)s2)c1,inactive
20,COc1ccc(Br)cc1CNC(=O)c1cc(=O)[nH]c2ccc(S(=O)(=O)N3CCCC3)cc12,inactive
21,CC(Oc1ccc(Br)cc1)C(=O)NCC(c1ccco1)N1CCCCC1 (stereo not given),inactive
22,O=C(COc1ccc(/C=N/NC(=O)c2ccc(O)cc2)cc1)Nc1ccc([N+](=O)[O-])cc1,4.47 µM (active)

row,SMILES,Potency
1,CCOC(=O)c1cc2c(=O)n3ccccc3nc2n(Cc2ccco2)c1=NC(=O)c1ccc(F)cc1,inactive
2,NC(=O)[C@H]1CC2(CC(c3cccc(NC(=O)[C@H]4CCC(=O)N4)c3)=NO2)CN1C(=O)c1ccccc1C(=O)c1ccccc1 (stereo not given in full),inactive
3,Cc1ccc(CCNC(=O)c2ccc(CNS(=O)(=O)c3ccc(C)cc3)cc2)cc1,inactive
4,COc1cc2nc(SCc3ccc(F)cc3)n3nc(CCn4c(C)nc5ccccc54)nc3c2cc1OC,inactive
5,CCc1ccc(NC(=O)CN2C(=O)CCSc3ccc(S(=O)(=O)N4CCCC4)cc32)cc1,inactive
6,CCc1ccc2nc3sc(C(=O)Nc4nnc(CC)s4)c(N)c3cc2c1,50.1 µM (active)
7,COCCn1c(CCC(=O)Nc2cc(C)ccc2C)nc2cccnc21,inactive
8,COC(=O)c1ccccc1NC(=O)C(Cc1ccccc1)N1Cc2ccccc2C1=O (stereo not given),inactive
9,CCc1ccc(S(=O)(=O)Nc2cc3c(C(=O)OCc4ccccc4)c(C)oc3c3ccccc23)cc1,inactive
10,O=C(O)C1=C[C@H](c2cccs2)C[C@H](OCCCCO)O1,inactive
11,CCOC(=O)Cc1csc(NC(=O)CN(C)S(=O)(=O)c2ccc3c(c2)CCC(=O)N3)n1,inactive
12,COc1ccc(CCNC(=O)c2cc3cccc4c3n2CC(C)S4)c(OC)c1OC (stereo not given),inactive
13,Cc1ccc(C)c(NC(=O)CSC2=Nc3ccccc3N=C(c3ccc(F)cc3)C2)c1,inactive
14,O=c1nc2s/c(=C\c3ccco3)c(=O)n2nc1Cc1ccccc1,17.8 µM (active)
15,O=C(NCCCO)C(=O)Nc1c2c(nn1-c1ccccc1)CSC2,inactive
16,Cc1ccc(Cl)cc1N1CCN(C(=O)c2cnc3c(-c4ccc(F)cc4)c(C)nn3c2C)CC1,inactive
17,c1ccc(CSc2nnc(-c3ccco3)c(-c3ccco3)n2)cc1,22.4 µM (active)
18,COc1ccc(CN2C(=O)C(NC(=O)c3cccc(C)c3)(C(F)(F)F)N=C2c2ccccc2)cc1 (stereo not given),inactive
19,Cc1c(Cl)cnc(NC(=O)COC(=O)c2ccc(S(=O)(=O)NCc3ccco3)cc2)c1Cl,inactive

# Reference: PubChem BioAssay AID588591 (National Center for Advancing Translational Sciences (NCATS), 2011)
